From PubChem BioAssay
Shown are actives, neighbours in structure and some others; about 28% of the full set was active somewhere.
CYP2C19 inh: inhibitors of human CYP2C19; 96,000 tested, 21% active; CYP2C19 Supersomes, luciferin-H EGE luminescence, 30 min; P33261; inhibition, % at 5 µM;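 active means CYP2C19 inhibition above a set limit at 5 µM in the primary screen, cut at about 50% in these data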
PLK1 PBD inh: Plk1 (human) PBD binding inhibition. P53350. Plk1 PBD phosphopeptide binding, fluorescence polarization. inhibition, %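 (tested at about 20 µM)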. 97,000 tested, 0.13% active; in the data active means inhibition above about 34%, passing the limit was not always enough
CYP2C9 inh: inhibitors of human CYP2C9; 96,000 tested, 20% active; P11712; CYP2C9 Supersomes, luciferin-H conversion, luminescence; inhibition, % at 5 µM;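 active means blocking of liver enzyme CYP2C9 beyond about 50% at 5 µM, limit read from the data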
Target sequence (P11712 whole entry, looked up): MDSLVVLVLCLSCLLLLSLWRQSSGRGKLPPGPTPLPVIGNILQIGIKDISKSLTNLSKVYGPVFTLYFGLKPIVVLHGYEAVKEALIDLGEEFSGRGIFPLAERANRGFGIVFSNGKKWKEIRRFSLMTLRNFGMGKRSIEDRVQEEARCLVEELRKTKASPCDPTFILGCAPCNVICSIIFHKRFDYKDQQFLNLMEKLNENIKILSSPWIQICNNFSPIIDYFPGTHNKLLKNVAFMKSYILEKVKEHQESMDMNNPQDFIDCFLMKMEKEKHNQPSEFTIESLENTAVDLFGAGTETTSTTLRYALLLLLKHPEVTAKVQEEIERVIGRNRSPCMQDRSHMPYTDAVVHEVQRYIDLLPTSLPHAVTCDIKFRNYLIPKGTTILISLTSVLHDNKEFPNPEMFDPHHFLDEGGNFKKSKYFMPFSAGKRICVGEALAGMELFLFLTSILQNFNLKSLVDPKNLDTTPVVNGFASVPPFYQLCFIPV
CYP2C9 activ: increases human cytochrome P450 2C9 activity; activation factor at 5 µM; recombinant CYP2C9, luciferin-H conversion, luminescence; active compounds read high; factor 1 = untreated enzyme, 0 = blocked; 96,000 tested, 1.4% active; AID 1024;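 active means activation factor of 2 or more for CYP2C9 at a 5 µM dose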
PLK1 inh: blocks human PLK1 kinase activity; P53350; recombinant PLK1 kinase, TR-FRET peptide phosphorylation; inhibition, % at 10 µM; 97,000 tested, 0.53% active;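 active means inhibition of 50% or more in the single-concentration screen; inactive means inhibition below 50%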
CYP2C19 act: cytochrome P450 2C19 (human) activation; P33261; recombinant CYP2C19, luciferin-H EGE luminescence; active compounds read high; 0 = fully inhibited enzyme, 1 = untreated enzyme; activation factor at 5 µM; 96,000 tested, under 10 active;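 active means activation factor of at least 2 at 5 µM in the primary screen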
Each line names hits and unclear results; the compound was inactive in the other large screens.

O=C(c1ccc(Cn2c(=O)[nH]c3ccccc3c2=O)cc1)N1CCN(c2ccc(F)cc2)CC1	CYP2C19 inh 88.5, CYP2C9 inh 62.4
CCN(CC)S(=O)(=O)c1cccc(NC(=O)COC(=O)CCc2nc3ccccc3s2)c1	CYP2C9 activ 2.3
CC(C)(C)NC(=O)c1cc(F)c(F)cc1Cl	none
Cc1cnc(C(=O)OCC(=O)c2csc(N3CCCCC3)n2)cn1	none
CC(=O)Nc1ccc(S(=O)(=O)Nc2nc3ccccc3nc2N2CCCCCC2)cc1	CYP2C9 inh 70
O=C(c1ccco1)N1CCN(Cc2nc3ccccc3c(=O)n2-c2ccc(F)cc2)CC1	CYP2C9 inh 70
COc1ccc(OCC(O)Cn2ccnc2C)cc1 (stereo not given)	none (no result: CYP2C19 inh, CYP2C9 inh, CYP2C9 activ, CYP2C19 act)
N=C1C(c2ccccc2)=C(O)CN1c1ccc2c(c1)OCO2	none
O=C(c1ccc(S(=O)(=O)Nc2ccc(F)cc2)cc1)N1CCN(C(=O)c2ccco2)CC1	CYP2C9 inh 75
Fc1cccc(Cl)c1CSc1nnc(COc2cccc3cccnc23)o1	CYP2C19 inh 96
O=C(NCCC1=CCCCC1)C1CCN(S(=O)(=O)c2cnc[nH]2)CC1	CYP2C19 inh 78.2, CYP2C9 inh 96.0
O=C(CCN1CCCCC1c1cccnc1)NCc1ccccc1 (stereo not given)	none
COc1cc(-c2cc(C(F)(F)F)n3ncc(C(=O)O)c3n2)cc(OC)c1OC	none
CCOC(=O)N1CCN(C(=O)CN(c2cccc(C)c2)S(=O)(=O)c2ccc(C)cc2)CC1	CYP2C19 inh 72.4, CYP2C9 inh 73.6 (no result: PLK1 PBD inh, PLK1 inh)
CCCCc1nn(-c2cc(Cl)ccc2OC)c2c1C(=O)CCC2	CYP2C19 inh 96.6, CYP2C9 inh 91.5
O=C(CCCn1c(=S)[nH]c2cc3c(cc2c1=O)OCO3)N1CCN(c2ccccn2)CC1	none
COc1cc(OC)c(OC)cc1CN1CCN(c2ccccc2OC)CC1	none
CCCCN(Cc1cc2cc(OC)ccc2[nH]c1=O)C(=O)c1ccccn1	none
Cc1nc(C)c(C(=O)N/N=C/c2cn(C)c3ccccc23)s1	CYP2C19 inh 53
COc1ccccc1C1Nc2cccc3cccc(c23)N1	CYP2C19 inh 70.5
CCOC(=O)N1CCN(c2ccc(O)cc2)CC1	none
CCOC(=O)c1cnc(SC2CC(=O)N(c3ccccc3)C2=O)nc1N (stereo not given)	none
COc1ccc(OC)c(N(CC(=O)NCc2ccccn2)S(C)(=O)=O)c1	none
CSc1nc(SCC(=O)NC(c2ccccc2)c2ccccc2)c2c3c(sc2n1)CN(C)CC3	CYP2C9 inh 57
CCOC(=O)c1oc2cc(O)ccc2c(=O)c1-c1csc(C)n1	none
COc1ccccc1CN(Cc1cc2c(C)ccc(C)c2[nH]c1=O)Cc1nnnn1Cc1ccco1	CYP2C19 inh 60, CYP2C9 inh 80
Cc1ccc(-n2nc3c(c2NC(=O)c2ccccc2Br)CS(=O)C3)cc1 (stereo not given)	none
COc1ccc(Sc2ccccc2CN(C)C)cc1OC	CYP2C19 inh 57.1
COc1ccc(Cl)cc1NC(=S)NCCc1c[nH]c2ccccc12	CYP2C19 inh 92, CYP2C9 activ 2.3
CC(NC(=O)c1ccccc1NC(=O)CSc1nnnn1C)c1ccccc1 (stereo not given)	CYP2C9 inh 62.0
O=C(CN(C(=O)CSc1nc2ccccc2o1)c1ccccc1)NC1CCCCC1	CYP2C19 inh 77
COc1ccc(C(C#N)C2(C)OCCO2)cc1OC (stereo not given)	none
CCCC(=O)C1=C(O)C(C(=O)OC)C(C)(C)CC1=NC (stereo not given)	none (no result: PLK1 PBD inh, PLK1 inh)
CC1CCN(S(=O)(=O)c2ccc(NC(=O)Cn3nnc(-c4ccccc4)n3)cc2)CC1	CYP2C9 inh 76
Cc1ccc(-c2nnn(CC(=O)N3c4ccccc4CCc4ccccc43)n2)cc1	none (no result: CYP2C19 inh, CYP2C9 inh, CYP2C9 activ, CYP2C19 act)
CCN(CC)S(=O)(=O)c1ccc(/C(O)=C(\C#N)c2nc3ccccc3n2C)cc1	none
Cc1cc(C(=O)N(C)CC(=O)Nc2ccccc2C(F)(F)F)c(C)o1	none
Nc1nc(CSc2nnnn2-c2ccc(F)c(Cl)c2)nc(N2CCOCC2)n1	none (no result: CYP2C19 inh, CYP2C9 inh, CYP2C9 activ, CYP2C19 act)
Cc1c2c([n+]3n1CCC3)CC(C)(C)CC2=O	none (no result: PLK1 PBD inh, PLK1 inh)
C=CCc1ccccc1OCC(O)CN(C(C)C)C(C)C (stereo not given)	none
O=C(COC(=O)c1cccnc1)c1ccc(Cl)cc1	CYP2C19 inh 60
COc1ccc(C2CC3CC(c4ccccc4)N2O3)cc1 (stereo not given)	CYP2C19 inh 91
CCn1c(SCC(=O)Nc2ccc(C(=O)OC)cc2)nnc1-c1cccs1	CYP2C19 inh 51
CC(=O)CSc1nc(N)c(C#N)c(-c2cccs2)c1C#N	CYP2C9 inh 60
O=C(Cn1cnc2c(cnn2-c2ccccc2)c1=O)OCc1ccccc1	PLK1 inh 50
CCn1ncc(C2=NOC(C(=O)NCCc3ccccc3)C2)c1C (stereo not given)	none
CC12CCC(C(=O)NCc3ccc4c(c3)OCO4)(OC1=O)C2(C)C (stereo not given)	CYP2C19 inh 56
CC1CCCCC1NS(=O)(=O)c1ccc(S(=O)(=O)N2CCCC2)cc1 (stereo not given)	CYP2C19 inh 79, CYP2C9 inh 79
COc1cccc(C(N)CC(=O)O)c1 (stereo not given)	none (no result: PLK1 PBD inh, PLK1 inh)
Cc1ccccc1NC(=O)NCCc1nc2ccccc2[nH]1	CYP2C19 inh 60
O=C(NCc1ccc(N2CCCC2=O)cc1)c1cn(Cc2ccccc2)nn1	none (no result: PLK1 PBD inh, PLK1 inh)
O=C(O)Cn1c(=O)cnc2ccccc21	none
CN(C1CCCCC1)S(=O)(=O)c1ccc(-n2cnnn2)cc1	CYP2C19 inh 100
CCCOc1ccccc1C1NC(=O)NC(C)=C1C(=O)OCCOC(C)C (stereo not given)	CYP2C19 inh 56, CYP2C9 inh 53
O=C(Cn1c(C(=O)N2CCN(C3CCCC3)CC2)cc2sccc21)c1ccccc1	CYP2C19 inh 80
Cn1c(C(=O)N2CCN(c3ccc(Cl)cc3)CC2)cc2c(=O)[nH]c3ccccc3c21	PLK1 inh 52
CC(C)Oc1cccc(C(=O)Nc2ccccc2N2CCOCC2)c1	CYP2C9 inh 59
CC(=O)c1cccc(NC(=O)C2CCN(S(=O)(=O)c3cccs3)CC2)c1	CYP2C19 inh 92, CYP2C9 inh 68
COc1ccc(-c2cc(CCCC(=O)N3CCN(c4ccc(OC)cc4)CC3)no2)cc1	CYP2C19 inh 69.5, CYP2C9 inh 71.4
O/N=C(\c1ccc(Cl)cc1Cl)c1ncc(C(F)(F)F)cc1Cl	CYP2C19 inh 92.7, CYP2C9 inh 74.5
CC(=O)Nc1cc(C(C)(C)C)c(O)c(C(C)(C)C)c1	CYP2C9 inh 88
COc1cccc2c(=O)n(CC(=O)Nc3ccccc3F)ccc12	none
Cc1ccc(-n2ncc3c2ncn2c(C)nnc32)cc1C	none
COC(=O)CSc1nnc(-c2ccc(S(=O)(=O)NCc3cccs3)cc2)o1	none
